Screen size: about 390,000 compounds; about 17,000 (4.4%) were called active. Not shown: some 8% with an inconclusive outcome. This excerpt belongs to a sample that is enriched for actives. Unmarked numbers belong to inactive results. Calls come from the whole dose curve; as a rule, active = well fitted inhibition curve with a large enough effect; inconclusive = small, poorly fitted or top-dose-only effect; inactive = no such curve, though single readings can be large or run the other way.
Target: Lysine-specific demethylase 4A (Homo sapiens) (UniProt O75164)
Sequence (O75164 whole entry, looked up, the tested form may be a part): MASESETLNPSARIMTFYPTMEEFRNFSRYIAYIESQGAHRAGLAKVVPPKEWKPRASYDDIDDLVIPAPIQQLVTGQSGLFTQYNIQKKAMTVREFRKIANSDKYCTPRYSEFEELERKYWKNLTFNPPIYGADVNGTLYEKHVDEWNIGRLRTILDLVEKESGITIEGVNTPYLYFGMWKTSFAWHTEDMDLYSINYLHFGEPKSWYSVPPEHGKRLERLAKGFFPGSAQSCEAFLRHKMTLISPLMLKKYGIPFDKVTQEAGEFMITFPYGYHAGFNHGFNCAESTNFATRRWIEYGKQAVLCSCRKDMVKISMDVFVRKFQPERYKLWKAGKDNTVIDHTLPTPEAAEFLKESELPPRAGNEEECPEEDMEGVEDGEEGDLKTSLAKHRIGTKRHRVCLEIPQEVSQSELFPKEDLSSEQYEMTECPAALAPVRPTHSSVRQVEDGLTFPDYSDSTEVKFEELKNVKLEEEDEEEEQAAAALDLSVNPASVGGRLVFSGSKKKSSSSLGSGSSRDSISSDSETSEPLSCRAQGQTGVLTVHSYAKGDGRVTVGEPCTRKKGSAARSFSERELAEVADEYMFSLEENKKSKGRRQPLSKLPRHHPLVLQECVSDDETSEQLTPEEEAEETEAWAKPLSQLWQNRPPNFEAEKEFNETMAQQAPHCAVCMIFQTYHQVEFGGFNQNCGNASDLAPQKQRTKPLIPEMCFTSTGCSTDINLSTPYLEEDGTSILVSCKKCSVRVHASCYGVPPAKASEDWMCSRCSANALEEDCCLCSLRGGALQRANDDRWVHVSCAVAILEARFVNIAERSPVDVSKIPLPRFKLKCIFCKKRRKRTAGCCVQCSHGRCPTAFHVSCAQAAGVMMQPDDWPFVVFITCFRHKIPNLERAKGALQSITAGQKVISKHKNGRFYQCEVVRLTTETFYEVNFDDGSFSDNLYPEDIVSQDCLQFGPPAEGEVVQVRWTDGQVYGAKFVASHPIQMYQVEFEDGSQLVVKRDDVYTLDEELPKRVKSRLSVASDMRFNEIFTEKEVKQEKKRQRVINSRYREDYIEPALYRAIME
Experiment: qHTS Assay for Inhibitors of JMJD2A-Tudor Domain; note: nearly all actives have a fitted effect of over 50% in size
Details: AlphaScreen JMJD2A-Tudor / H3K4me3 peptide binding; series mostly up to 114 µM; activity change, negative = inhibition: at the top concentration
Text: JMJD2A is a jumonji-domain-containing lysine demethylase that uses Fe(II) together with 2-OG to effect oxidative demethylation of histones. Methylation is one of many […] modification that affect epigenetic transcription. […] It is proposed that the functions of JmjD2A binding to the histones, is to maintain marks after they are installed and to spread the modifications by […], establishing a self-propagating cycle for rapid methylation over a large area of chromatin. […] Thus, small molecule targeting of the JMJD2A-tudor domain interaction with its target methylhistone mark is expected to enable sophisticated experiments probing the fine regulatory pathways leading to selective demethylation of a given methyllysine locus based on the methylation state of adjacent histone marks. A quantitative high throughput AlphaScreen has been developed to identify small molecule inhibitors based on a protocol published by NCGC and SGC [4].
Although AlphaScreen has significant advantages with its utility in a variety of epigenetic target assays, the primary screening data provided in this deposition should be used with caution due to the prevalence of screening artifacts. The top compound concentration tested was high (>100uM) in this assay, which increases number of actives and potential artifacts. An AlphaScreen counterscreen is highly recommended to be run against any putative actives to eliminate non-specific artifacts. Alternatively, one can use other AlphaScreen assays in PubChem to filter out promiscuous hits.
[1] Lee, J. et al. Distinct binding modes specify the recognition of methylated histone H3K4 and H4K20 by JMJD2A-tudor. Nat Struct Mol Biol. 15(1); 109-11. 2008. PMID: 18084306
[2] Yasgar, et al. Compound Management for Quantitative High-Throughput Screening. JALA. 2008 Apr;13(2):79-89. PMID: 18496600
[3] Inglese, et al. Quantitative high-throughput screening: a titration-based approach that efficiently identifies biological activities in large chemical libraries. Proc Natl Acad Sci. 1;103(31):11473-8. 2006. PMID: 16864780
[4] Quinn et al. A homogeneous method for investigation of methyl-dependent protein-protein interactions in epigenetics. Nucleic Acids Res., 38(2):e11. 2010. PMID: […]
[5] Baell,Holloway. New substructure filters for removal of pan assay interference compounds (PAINS) from screening libraries and for their exclusion in bioassays. J Med Chem. 53(7):2719-40. 2010. PMID: 20131845
NIH Molecular Libraries Probe Production Network [MLPCN]
NIH Chemical Genomics Center [NCGC]
Structural Genomics Consortium (SGC)
To each well of a 1,536w plate, 2ul of JMJD2A-Tudor (final 100nM) and 1ul biotinylated histone peptide methylated at Lys4 [b-H3(1-18)K4me3] (final 50nM) were added in 1x PBS buffer, pH 7.4, containing 0.01% Tween-20, using a nanoliter dispenser. Formation of a protein-peptide complex proceeded at room temperature for 30 min. A Kalypsys pin-tool transferred 23nl of library compound solution in DMSO to each well. Following a 30 min incubation of the protein-peptide complex with compounds at room temperature, a mixture of 40 µg/mL each streptavidin-coated donor and nickel chelate acceptor AlphaScreen beads (final 10 µg/mL) was added in a 1ul dispense for a final volume of 4ul, followed by a brief centrifugation (1000 rpm, 1 min). Plates were incubated protected from the light for 20 min at room temperature. Microplates were then read on an EnVision multilabel plate reader using the 1,536 plate HTS AlphaScreen aperture (excitation time 80 ms, measurement time 240 ms).
% is set by controls: 0 for no effect and ±100 for the full control effect; potency is the fitted concentration of half-maximal effect.

SMILES	activity change, negative = inhibition	Potency
CCc1ccccc1N1C(=O)CN(S(=O)(=O)CC)CC1(C)C(=O)NC1CCCCC1 (stereo not given)	-4.62%	–
CCCCOc1ccc(C(=O)N2CC(=O)Nc3ccc(Br)cc3C2c2ccc(F)cc2)cc1 (stereo not given)	-23.9%	–
COC(=O)C(C)Oc1ccc2c(c1)O/C(=C\c1cccc(Br)c1)C2=O (stereo not given)	-35.5%	–
Cc1cc(-c2n[nH]c(=S)n2/N=C/C(Br)=C/c2ccccc2)n[nH]1	–	56.2 µM (active)
COc1ccc(C(=O)N(Cc2ccccc2)Cc2ccc(OC)c(COc3ccc(NC(C)=O)cc3)c2)c(O)c1	-29.9%	–
O=C(NCc1ccccc1)C(=O)NCC(c1ccco1)S(=O)(=O)c1ccc(Cl)cc1 (stereo not given)	-3.57%	–
CCOc1cc(-c2nnc(SCC(=O)NC3CCCCC3)nc2-c2ccc(OC)c(OCC)c2)ccc1OC	-35%	–
CN1CCN(C(=O)c2ccc(-c3ccc(Br)cc3)o2)CC1	-26.3%	–
Cc1nn(-c2nc(-c3ccccc3)cc(C(F)(F)F)n2)c(C)c1Cl	33.8%	–
O=C(Nc1cccc(Cl)c1N1CCOCC1)c1ccc2c(c1)OCCO2	-11.1%	–
Cc1cccc(N2CCN(c3ccc(NC(=O)/C=C\C(=O)O)cc3)CC2)c1	-14.3% [at 11.4 µM]	–
CN(C)CCCn1c(SCc2ccc(Cl)cc2)nnc1-c1ccncc1	–	20 µM (active)
Cc1nc(SCC(=O)NC2CCCC2)[nH]c(=O)c1C	-10.3%	–
CCSc1nnc2c(n1)OC(c1ccc(OCC(=O)O)cc1)Nc1ccccc1-2 (stereo not given)	-30.4%	–
COc1ccc(C2Nc3ccccc3C(=O)N2Cc2ccco2)cc1COc1cccc(NC(C)=O)c1 (stereo not given)	–	50.1 µM (active)
Cc1ccc(-n2ncc3c(N4CCC(C(N)=O)CC4)ncnc32)cc1	-5.2%	–
CCc1ccc(S(=O)(=O)Nc2cc3c(C(=O)OCc4ccccc4)c(C)oc3c3ccccc23)cc1	-19%	–
Cc1cc(C)c(C=NNc2nc3c([nH]2)c(=O)n(C)c(=O)n3C)c(C)c1	-17.9%	–
COc1ccc(-c2nc(S(=O)(=O)c3ccccc3)c(N3CCCCC3)o2)cc1	-10%	–
Cc1ccccc1CN1C[C@@H]2C[C@@H](c3ccc4nsnc4c3)N3CCC[C@@]23C1=O	-34.2%	–
O=c1c2cccnc2n(Cc2cccc(F)c2)c(=O)n1Cc1ccccc1Cl	7.27%	–
CN(C)[C@@H]1C(=O)C(C(N)=O)=C(O)[C@@]2(O)C(=O)C3=C(O)c4c(O)ccc(Cl)c4[C@@H](O)[C@H]3C[C@@H]12	–	25.1 µM (active)
CCNC(=S)NNC(=O)C1CCN(Cc2ccccc2)CC1	-11%	–
COc1ccc(C(=O)COC(=O)c2ccc3ccccc3n2)cc1	0.744%	–
O=C(Nc1ccc(CN2CCOCC2)cc1)c1cc(Cl)ccc1Cl	8.97%	–

SMILES	activity change, negative = inhibition	Potency
O=S(=O)(c1ccccc1)c1nc(-c2ccccc2F)oc1NCc1cccnc1	-32.6%	–
CCOC(=O)c1cnc2c(C)cc(C)cc2c1Nc1ccc(N2CCOCC2)cc1	–	35.5 µM (active)
Cc1ccccc1C(=O)Nc1ccc(N2CCCCCC2)cc1	–	14.1 µM (active)
COCCCNCCOCCOc1ccc(Cl)cc1Br	–	1.78 µM (active)
COc1ccc(OC)c(NC(=O)C2CCN(S(=O)(=O)c3ccc(C)cc3)CC2)c1	-13.8%	–
CCc1cccc(C)c1NC(=O)COC(=O)CNC(=O)c1cccs1	-15.8%	–
COc1ccc(-c2csc(-c3c(N)c(C(=O)c4ccc(OC)c(OC)c4)n4ccccc34)n2)cc1	-19.1%	–
Cc1ccc(S(=O)(=O)n2nc(C)c(S(=O)(=O)N3CCCCCC3)c2C)cc1	-26.2%	–
Cc1oc2ncnc(N3CCCCC3)c2c1C(=O)N1CCN(c2cccc(Cl)c2)CC1	-35.6%	–
COc1cc(NC(=O)c2nn(-c3ccc(C)cc3)c(=O)c3c2c2ccccc2n3C)cc(OC)c1OC	-17%	–
COc1ccccc1C(=O)Nc1c(C(=O)N(C)Cc2ccccc2)sc2nc(C)c(Cl)c(C)c12	-16.8%	–
O=C(O)C1CC=CC2CCN(C3CCCCC3)C(=O)C21 (stereo not given)	-6.21%	–
CC1=C(C(=O)OCc2ccc(C)cc2)C(c2c(Cl)cccc2Cl)CC(=O)N1 (stereo not given)	2.4%	–
CC1CC(C)CN(C/C=C/c2ccccc2[N+](=O)[O-])C1 (stereo not given)	-24.5%	–
Oc1ccccc1/C=N/n1c(-c2cccs2)n[nH]c1=S	–	22.4 µM (active)
CC(=O)Nc1ccc(NS(=O)(=O)c2ccc3c(c2)NC(=O)CC(=O)N3)cc1	-12.2%	–
CC1CC(C)CN(CCOc2cccc3ccccc23)C1 (stereo not given)	-25.8%	–
CC1=C(c2ccc(C)cc2)S(=O)(=O)NC1=NCCCN1CCN(c2cc(C)ccc2C)CC1	-18.2%	–
CCCN(C(=O)Cn1cc(S(=O)(=O)N2CCN(c3ccccc3F)CC2)c2ccccc2c1=O)c1cccc(C)c1	-9.25%	–
CC(=O)N1c2ccccc2CC1C(=O)N1CCN(c2ccc(F)cc2)CC1 (stereo not given)	-11.9%	–
Cc1cc(Cl)ccc1NC(=O)Cc1ccc(NC(=O)N2CCCCc3ccccc32)cc1	-24%	–
Cc1ccc(-c2cc(-c3coc4ccccc4c3=O)c3c(n2)-c2cc(Cl)ccc2OC3)cc1	-7.84%	–
CN1CCN(CCCCOc2cccc3ccccc23)CC1	-30.3%	–
CN(C)CCOc1cccc(Br)c1	–	3.55 µM (active)
CC(=O)N1CCc2c(sc(NC(=O)CCS(=O)(=O)c3ccccc3)c2C#N)C1	-9.72%	–

— PubChem BioAssay AID504339 (National Center for Advancing Translational Sciences (NCATS), 2011)
